In the library only some 0.93% were active in any assay of this set; here they are far more common.
LAP4-GFP MLPCN: modulators of TOR pathway LAP4-GFP in S. cerevisiae | 0.34% of 320,000 active | S. cerevisiae LAP4-GFP multiplex, flow cytometry GFP, 3 h; median GFP as percent of DMSO wells | GFP response vs DMSO, % at 10 µM;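 active = GFP response vs DMSO above a set limit, about the screen mean plus 3 SD, cut at about 150% in these data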
RPL19A TOR yeast: alters RPL19A-GFP fluorescence in TOR pathway yeast screen. percent response vs DMSO, % at 10 µM. 0.3% of 330,000 active. S. cerevisiae RPL19A-GFP strain, flow cytometry, 3 h; hits give low values. AID 2025;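 active = percent response vs DMSO below 50%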;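 note: median channel GFP fluorescence of the barcoded RPL19A-GFP strain; lower means less RPL19A-GFP as with rapamycin TOR inhibition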
CIT2 TOR yeast: yeast TOR pathway CIT2-GFP modulation | S. cerevisiae CIT2-GFP strain, flow cytometry, 3 h; 100 means same as DMSO wells | GFP response vs DMSO, % at 10 µM | 0.065% of 320,000 active | AID 2029;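 active = GFP response relative to DMSO above a set limit, near the screen mean plus 3 SD, cut at about 150% in these data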;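 note: ratio of well median GFP fluorescence to mean of DMSO wells on the plate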
MEP2-GFP yeast: alters MEP2-GFP fluorescence in TOR pathway yeast screen | S. cerevisiae MEP2-GFP strain, flow cytometry GFP, 3 h; 100% = DMSO control level | GFP response vs DMSO, % at 10 µM | 0.51% of 330,000 active;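 active = GFP response versus DMSO above a set limit, roughly screen mean plus 3 SD, cut at about 180% in these data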;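 note: median GFP fluorescence of the barcode-gated MEP2-GFP cells per well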
AGP1 TOR yeast: alters AGP1-GFP fluorescence in TOR pathway yeast screen. S. cerevisiae AGP1-GFP multiplex flow cytometry, 3 h; GFP as percent of DMSO wells. GFP response vs DMSO, % at 10 µM. 0.02% of 320,000 active;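 active = GFP response relative to DMSO above a set limit, near screen average plus 3 SD, cut at about 150% in these data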;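 note: median GFP channel fluorescence of the gated AGP1 strain per well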
LAP4 cherry2: reconfirmed LAP4-GFP TOR pathway modulator in yeast; shares compounds with LAP4-GFP MLPCN; AID 2621; GFP response vs DMSO, % at 10 µM; 20% of 590 active; S. cerevisiae LAP4-GFP strain, flow cytometry GFP, 3 h;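 active = GFP signal as percent of the solvent control above about 150%, meaning raised reporter expression, limit read from the data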
MEP2-GFP pick2: second confirmation of modulators of TOR reporter MEP2-GFP in yeast. AID 2622. S. cerevisiae MEP2-GFP strain, flow cytometry GFP, 3 h. 10% of 590 active. GFP response vs DMSO, % at 10 µM. shares compounds with LAP4-GFP MLPCN;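 active = GFP signal above 150% of the solvent control wells, that is a rise of more than half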;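 note: median channel GFP fluorescence of all gated yeast cells per well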
RPL19A-GFP pick2: second confirmation of modulators of TOR reporter RPL19A-GFP in yeast; shares compounds with LAP4-GFP MLPCN; S. cerevisiae RPL19A-GFP strain, flow cytometry GFP, 3 h; hits give low values; 100% means same as DMSO wells; GFP response vs DMSO, % at 10 µM; 3% of 590 active;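 active = under 65% GFP response relative to DMSO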;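 note: median GFP channel fluorescence per well over the all cells gate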
CIT2 GFP CP2: yeast CIT2-GFP TOR reporter modulation, second cherry pick | GFP response vs DMSO, % at 10 µM | S. cerevisiae CIT2-GFP strain, flow cytometry GFP, 3 h; DMSO control wells read 100% | shares compounds with LAP4-GFP MLPCN | 8% of 590 active;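 active = GFP response vs DMSO above about 150%, limit read from the data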;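 note: median green fluorescence per well over all gated yeast cells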
AGP1-GFP pick2: yeast AGP1-GFP TOR reporter modulation, second cherry pick; 590 tested, under 10 active; shares compounds with LAP4-GFP MLPCN; S. cerevisiae AGP1-GFP strain, flow cytometry GFP, 3 h; percent response vs DMSO, % at 10 µM;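 active = over 150 percent of DMSO response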;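 note: median GFP channel fluorescence over all cells without mother daughter split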
s288c autofluor: compound is autofluorescent in yeast s288c cells; fluorescence change (kMESF span) at 33 µM; shares compounds with LAP4-GFP MLPCN; 610 tested, under 10 active; S. cerevisiae s288c, 520 nm autofluorescence, flow cytometry, 3 h; hits give high values; zero means same as solvent-only cells;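 active = fluorescence span over the dose series, or activity score, above about 33, limit read from the data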
A number is an active result; – = inactive; · = no result shown; [ ] = another dose, or the depositor's remark.

SMILES	LAP4-GFP MLPCN	RPL19A TOR yeast	CIT2 TOR yeast	MEP2-GFP yeast	AGP1 TOR yeast	LAP4 cherry2	MEP2-GFP pick2	RPL19A-GFP pick2	CIT2 GFP CP2	AGP1-GFP pick2	others
O=C(CN1C(=O)c2ccccc2S1(=O)=O)NCc1ccccc1Cl	–	–	–	299.0	–	–	–	–	–	–
Cc1ccc(/C=C/C(=O)N2CCc3ccccc32)o1	168.5[may fluoresce green]	–	–	–	–	–	–	–	–	–
Cn1c(=O)c(C(=O)NNC(=O)c2ccc(Br)cc2)c(O)c2ccccc21	–	–	–	–	–	161.5	164.7	–	–	–	s288c autofluor=–
CN(C)/C=C/C(=O)c1ccc(-c2ccc(Cl)cc2Cl)o1	–	–	–	–	–	158.7	–	–	153.8	–	s288c autofluor=–
O=S(=O)(c1ccc(F)cc1)c1snnc1-c1ccccc1	–	–	·	–	–	–	–	–	–	–
C#CCOCCOCCOCCNc1nc(N2CCN(C(=O)CCCCCCCCCCNC(=O)Cn3cc(CCCCCN)nn3)CC2)nc(N2CCN(C(=O)CCCCCCCCCCNC(=O)[C@H]([C@@H](C)CC)n3cc(CCCCN=C(N)N)nn3)CC2)n1	151.1	–	–	–	–	–	–	–	–	–
CN(O)/C=c1/ccc2c(n1)C(=O)C=CC=2	275	–	–	–	–	·	·	·	·	·	s288c autofluor=–
C#CCOCCOCCOCCNc1nc(N2CCN(C(=O)CCCCCCCCCCNC(=O)Cn3cc(CCCCCN)nn3)CC2)nc(N2CCN(C(=O)CCCCCCCCCCNC(=O)[C@@H](CCC(=O)O)n3cc(CCCCCN)nn3)CC2)n1	–	–	–	–	–	·	·	·	·	·
O=C(NNc1ccccc1[N+](=O)[O-])Nc1ccc(Cl)c(Cl)c1	–	–	–	–	–	·	·	·	·	·
CC1CCCN(C(=O)CN2C(=O)CSc3ccc(S(=O)(=O)N4CCOCC4)cc32)C1 (centres undefined)	–	–	–	–	–	·	·	·	·	·
O=C(c1ccc(Cn2c(=O)[nH]c3ccccc3c2=O)cc1)N1CCN(c2ccc(Cl)cc2)CC1	–	–	–	–	–	·	·	·	·	·
C(=N\Nc1nc2ccccc2[nH]1)/C1CCCCC1	–	–	–	–	–	·	·	·	·	·
CC(=O)N1NC(=Nc2ccccc2)SC1(C)C	–	–	–	–	–	–	–	–	–	–
CCCCNC(=O)c1cc2c(-c3ccc(Cl)cc3)nn(C)c2s1	157.1	–	151.2	216.2	–	–	–	–	–	–
COc1ccc(/C=C/C(=O)C2C(=O)C=C(C)OC2=O)cc1O (centres undefined)	184.7	–	–	–	–	·	·	·	·	·	s288c autofluor=–
CCSc1ccc(-c2nn(-c3ccccc3)cc2/C=C(/C#N)C(=O)NCCCOC)cc1	186	–	186	525	–	–	–	–	–	–
COc1ccccc1[C@@]1(C)ON(c2ccccc2C(F)(F)F)C1=O	155.4	–	–	–	–	–	–	–	–	–	s288c autofluor=–
COc1cc(NC(=O)c2cccc(C)c2)ccc1NC(=O)c1cc2ccccc2o1	–	–	–	–	–	·	·	·	·	·	s288c autofluor=–
COc1ccccc1N1C(=O)CC(c2ccccc2)CC1=O	–	–	–	–	–	·	·	·	·	·
Cc1cccc(NC(=O)CCCCC(=O)Nc2cccc(C)c2)c1	–	–	–	–	–	·	·	·	·	·
CCOc1ccccc1OCCCC(=O)Nc1cc(S(=O)(=O)N2CCOCC2)ccc1OC	–	–	–	–	–	·	·	·	·	·
Brc1ccc(-c2ccc(C3Nc4cccc5cccc(c45)N3)o2)cc1	155.0	–	–	–	–	–	–	–	–	–
O=C(Nc1ccc(NC(=O)c2cc3ccccc3o2)cc1)c1ccco1	–	–	–	–	–	·	·	·	·	·	s288c autofluor=–
CCOC(=O)N1CCN(C(=O)c2ccc(S(=O)(=O)Nc3ccccc3)cc2)CC1	–	–	172.0	–	–	–	–	–	–	–
Cc1ccccc1[C@]1(C)ON(c2ccccc2C(F)(F)F)C1=O	–	–	–	–	–	–	–	–	–	–	s288c autofluor=–
SMILES	LAP4-GFP MLPCN	RPL19A TOR yeast	CIT2 TOR yeast	MEP2-GFP yeast	AGP1 TOR yeast	LAP4 cherry2	MEP2-GFP pick2	RPL19A-GFP pick2	CIT2 GFP CP2	AGP1-GFP pick2	others
CCCSc1ccc(-c2nn(-c3ccccc3)cc2/C=C(/C#N)C(=O)NCCCOC)cc1	–	–	–	–	–	·	·	·	·	·
CCSC1=NSC2=NC(=O)/C(=C\c3coc4ccccc4c3=O)C(=N)N12	–	–	–	268	–	309	169	–	161	–
CCOc1ccc(NC(=S)C(C#N)=C2N(C)c3ccccc3N2C)cc1	–	–	–	–	–	·	·	·	·	·
C#CCOCCOCCOCCNc1nc(N2CCN(C(=O)CCCCCCCCCCNC(=O)Cn3cc(CCCCCN)nn3)CC2)nc(N2CCN(C(=O)CCCCCCCCCCNC(=O)Cn3cc(CCCCCN)nn3)CC2)n1	152.2	–	–	–	–	–	–	–	–	–
CN(Cc1ccccc1F)c1nc(-c2cccnc2)nc2ccccc12	–	–	–	–	–	·	·	·	·	·
CC(C)N1C(=O)S/C(=C/c2ccc3c(c2)n(C)c(=O)n3C)C1=O	–	–	–	–	–	·	·	·	·	·
O=C(O)CCCc1ccc2c(c1)CCc1ccccc1-2	173.0	–	–	–	–	–	–	–	–	–
C#CCOCCOCCOCCNc1nc(N2CCN(C(=O)CCCCCCCCCCNC(=O)Cn3cc(C[C@@H](C)O)nn3)CC2)nc(N2CCN(C(=O)CCCCCCCCCCNC(=O)[C@H](CCCN=C(N)N)n3cc(C[C@@H](C)CC)nn3)CC2)n1	183.4	–	–	–	–	–	–	–	–	–
O=C(Nc1ccccc1)c1cc2ccccc2o1	–	–	–	–	–	·	·	·	·	·
S=C(NCc1cccnc1)c1ccccc1	–	–	–	–	–	·	·	·	·	·

Compound activity as filed in PubChem BioAssay.
